Experimental findings from PubChem BioAssay (EPA / NIEHS) are described below.

Structures are written as SMILES. Several values for one entry are separate records, joined by “and”; a condition that tells them apart may be missing. Equal values may be shown once. Records with an inconclusive call do not appear. Activity calls are given as the source filed them. Rule for the calls: active = hit-call score of the fitted dose curve at least 0.9, where 1 is the maximum; inconclusive = response in the unintended direction; inactive = score below 0.9.

A short description of this test: CCTE_Simmons_CellTiterGLO_HEK293T: Viability Assessment in CCTE's Assays for Thyroperoxidase (TPO) Inhibition, Simmons Lab (AID 2283665).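 For AC50: cells exposed to compound for 24 h before readout; actives reduce ATP signal below DMSO vehicle meaning cytotoxicity.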 How it is done:
CCTE_Simmons_CellTiterGLO_HEK293T is a cell-based, single-readout assay that uses HEK293T, a human kidney cell line, with measurements taken at 24 hours after chemical dosing in a 384-well plate.CCTE_Simmons_CellTiterGLO_HEK293T is the assay component measured from the CCTE_Simmons_CellTiterGLO_HEK293T assay. It is designed to make measurements of ATP content, a form of viability reporter, as detected with bioluminescence signals by Luciferase-coupled ATP quantitation technology. This is a secondary cytotoxicity assay to CCTE_Simmons_AUR_TPO to estimate a cellular tolerance limit.Data from the assay component CCTE_Simmons_CellTiterGLO_HEK293T was analyzed at the endpoint, CCTE_Simmons_CellTiterGLO_HEK293T, in the positive analysis fitting direction relative to DMSO as the negative control and baseline of activity. Using a type of viability reporter, measures of ATP content for loss-of-signal activity can be used to understand the viability. This assay was run in parallel with aeid 1508 as a means of indicating the range of chemical cytotoxicity or reactivity. To generalize the intended target to other relatable targets, this assay endpoint is annotated to the cell cycle intended target family, where the subfamily is cytotoxicity.
Human HEK293T cells (GenHunter; Nashville, Tennessee) were seeded overnight in 384-well, solid white assay plates (Greiner, BioExpress) at a density of 10 000 cells per well in 65 ul Dulbecco's Modified Eagle Medium (Life Technologies; Carlsbad, California) supplemented with 1% fetal bovine serum (HyClone; Logan, Utah). Test compounds were administered using the HDRT as described earlier to achieve a 0.5% final DMSO concentration. Cells were then incubated at 37C for 24 hr in a humidified 5% CO2 incubator. Cell Titer Glo (Promega; Madison, WI) reagent (25 ul) was then added by the BioTek MicroFlo and microplates were incubated at room temperature in the dark for 20min. Plates were read on a plate reader (FLUOStar Optima) using an endpoint luminescence protocol (top read). Three biological replicates of technical singles were run for every chemical concentration tested. A titrated range of DCNQ served as a positive control on each plate of the cytotoxicity screening assay.Test chemicals were administered as a titrated series of 8 concentrations from 5 nM up to 87.5 uM [final] for 24 hours prior to single endpoint detection. Three biological replicates of technical singles were run for every chemical concentration tested. Dimethylsulfoxide [DMSO] was used as the vehicle control. Dichlone [DCNQ] was used as the positive control and was administered as a titrated series of 8 concentrations from 1 nM up to 100 uM [final].
A general note: ATP-based viability assays read luminescence as a measure of living cells.
`CCOc1nc(F)cc2nc(S(=O)(=O)Nc3c(Cl)cccc3Cl)nn12`: the compound was classed as inactive.

As for `COC(=O)NC(=S)Nc1ccccc1NC(=S)NC(=O)OC`, the compound was called inactive.

For the compound `O=P(O)(O)CCCl`, the outcome was inactive.

For `CS(=O)(=O)c1ccc(C(=O)C2C(=O)CCCC2=O)c([N+](=O)[O-])c1`, the result was inactive.

In the case of `COc1ccc(-c2ccccc2)cc1NNC(=O)OC(C)C`, the AC50 is 42.4 µM (active).

With `OC(c1ccc(Cl)cc1)(c1ccc(Cl)cc1)C(Cl)(Cl)Cl`, the AC50 was 6.74 µM (active).

Take `CCOP(=S)(OCC)Oc1nc(Cl)n(C(C)C)n1`: the compound was classed as inactive.

On to `CCOc1nc(C(Cl)(Cl)Cl)ns1`, for which the half-maximal activity concentration (AC50) was 82.9 µM (active) and 70.4 µM (active).

As to `Cc1cnc(C2=NC(C)(C(C)C)C(=O)N2)c(C(=O)O)c1` (configuration not stated), the compound was classed as inactive.

In the case of `COP(=S)(OC)Oc1ccc([N+](=O)[O-])c(C)c1`, the compound was called inactive.

Regarding `O=c1n(Cl)c(=O)n(Cl)c(=O)n1Cl`, the outcome was inactive.

Regarding `CCN(CC)c1nc(C)cc(OP(=S)(OC)OC)n1`, the concentration at half-maximal activity (AC50) was 53.8 µM (active).

As to `Clc1nc(Cl)nc(Nc2ccccc2Cl)n1`, the half-maximal activity concentration (AC50) was 83.1 µM (active).

Consider `CCOP(=O)(OCC)Oc1nc(Cl)c(Cl)cc1Cl`, for which the AC50 was 81.5 µM (active).

In the case of `CC(C)=CC1C(C(=O)OCc2coc(Cc3ccccc3)c2)C1(C)C` (configuration not stated), the AC50 was 32.7 µM (active).

Regarding `COP(=S)(OC)SCn1nnc2ccccc2c1=O`, the concentration at half-maximal activity (AC50) is 53.8 µM (active).

Take `CCN(CC)C(=O)C(C)Oc1cccc2ccccc12` (configuration not stated): the AC50 was 87.8 µM (active).

What is called AC50 is the concentration at which the activity in the assay is half-maximal.
